The source made the active and inactive calls. Rule for the calls: active = hit-call score of the fitted dose curve at least 0.9, where 1 is the maximum; inactive = score below 0.9.

Read-out in the test: 3-Hydroxy-3-Methylglutaryl-CoA Synthase 2 (HMGCS2), HMGCS2 (gene 3158)
Briefly: LTEA_HepaRG_HMGCS2: Life Technologies and Expression Analysis (LTEA) Assay for 3-Hydroxy-3-Methylglutaryl-CoA Synthase 2 (HMGCS2) using HepaRG (AID 2283504). The conditions noted are these: mRNA level, 48 h; actives raise or lower the signal. Here is the method:
LTEA_HepaRG is a cell based, multiplexed-readout assay that uses HepaRG, a human liver cell line, with measurements taken at 48 hours after chemical dosing on a 96-well plate.LTEA_HepaRG_HMGCS2 is one of 102 assay component(s) measured in the LTEA HepaRG cell culture assay. It is a marker of Steatosis.Data from the assay component LTEA_HepaRG_HMGCS2 was analyzed into 1 endpoint. This assay endpoint, LTEA_HepaRG_HMGCS2, was analyzed with bidirectional fitting relative to DMSO as the negative control and baseline of activity. Using a type of inducible reporter, measures of mRNA induction for gain or loss-of-signal activity can be used to understand regulation of transcription factor activity. To generalize the intended target to other relatable targets, this assay endpoint is annotated to the lyase intended target family, where the subfamily is HMG-CoA synthase.
A total of 1060 chemcials from the ToxCast library were tested in eight-point concentration-response experiments. Cell culture and cytotoxicity assays were conducted at Thermo Fisher Scientific's Custom Services facility (Madison, WI). A single lot of human HepaRG cells (Thermo Fisher Scientific, Frederick, MD) was used for the cell culture experiments. 96-well format collagen type I coated plates of human HepaRG cells were prepared using established methods. Briefly, cryopreserved HepaRG cells were thawed, plated at a density of approximately 100,000 cells/well in HepaRG Thaw, Plate, and General Purpose media (HPRG770, Thermo Fisher Scientific), and incubated for 48 hours. 0.5% DMSO was selected as vehicle control to balance the requisite need of DMSO in HepaRG cultures to maintain differentiation (for example, baseline metabolism, proportions of hepatocytes vs. cholangiocytes), while enabling further hepatic receptor pathway activation (for example, PXR and CAR) in response to chemical exposure. 48 hours after plating, the culture medium was replaced with HepaRG Serum-Free Incudtion Media. Cells were exposed to each test chemical in duplicate and maintained in CO2 incubators for another 48 hours. Chemical plates were thawed to room temperature and 200x concentrations of treatment groups were prepared. 8-point conentration-reponse curves were made with the highest exposure at 100 uM, followed by half-log dilutions, all in 0.5% DMSO. Each test plate contained variouse controls, induction positive controls (1mM phenobarbital), cytotoxicity positive controls ([…] aflatoxin B1), vehicle controls (0.5% DMSO), and total lysis controls (0.5% DMSO). Cell morphology images were taken using an Essen IncuCyte FLR automated microscope, with six 96-well plates imaged in about 24 minutes. Images were captured and exported and JPEG files. Spent culture media was transfered to black-well plates for the LDH assay, and remaining media was sorted at -80 C for later use. Cells were treated with RLT buffer and frozen until shipped for gene expression analysis. Total RNA was isolated from the cell suspension in 75 uL of Buffer RLT (Qiagen, Germantown, MD 20874) by Quintiles/Expression Analysis (Durham, NC) using a custom isolation procedure. Total RNA from each plate well was transferred to a preamplification plate. Fluidigm's 96.96 Dynamic ArrayTM (Fluidigm, Amsterdam, the Netherlands) technology was used for gene expression analyses by quantitative reverse transcription polymerase chain reaction (qRT-PCR, performed by Quintiles/Expression Analysis, Durham, NC)89. Standard TaqManTM Assays (Applied Biosystems/ThermoFisher Scientific, Foster City, CA) were used to assess the expression of 93 genes selected based on their selectivity and sensitivity to important hepatic receptors known to be modulated by environmental chemicals; importance in human hepatocyte functionality; and hepatotoxicity. […]
In the case of `Cc1ccc(S(=O)(=O)O)cc1C`, the compound was called inactive.

As to `CCCC(=O)OCC`, the call was inactive.

For the compound `CC(C)=CCC/C(C)=C\CO`, the result was inactive.

Turning to `Fc1ccccc1[C@@H](F)COC1CCC(Nc2ncnc3[nH]ncc23)CC1` (stereo not given in full), the AC50 was 45.2 µM (active).

As to `C=CC(=C)CCC=C(C)C`, the call was inactive.

Take `C1=CCCC=CCCC=CCC1`: the call was inactive.

As to `O=C(O)c1cccc(Oc2ccccc2)c1`, the compound was called inactive.

`CC(C)CC(C)(O)C#CC(C)(O)CC(C)C` (stereo not given): the call was inactive.

`CCOc1cccc(-n2cc(C(=O)N3CCN(c4cc(C(=O)O)c5ccccc5c4)CC3)nc2-c2ccc(C)cc2)c1`: the AC50 was 33.7 µM (active).

Regarding `CC/C(=C\C(=N/O)C(N)=O)C(C)[N+](=O)[O-]` (stereo not given), the result was inactive.

`CC(C)c1cccc(C(C)C)c1N1C(=O)c2ccc(O)cc2C1=O`: the AC50 was 80.7 µM (active).

Consider `CN(C)c1ccc(Cc2ccc(N(C)C)cc2)cc1`, for which the concentration at half-maximal activity (AC50) was 88.4 µM (active).

`O=C(O)c1cccc(N(Cc2cccnc2)c2ccc(OC(F)F)c(OC(F)F)c2)c1`: the result was inactive.

On to `CC[C@H]1OC(=O)[C@H](C)[C@@H](O[C@H]2C[C@@](C)(OC)[C@@H](O)[C@H](C)O2)[C@H](C)[C@@H](O[C@@H]2O[C@H](C)C[C@H](N(C)C)[C@H]2O)[C@](C)(O)C[C@@H](C)C(=O)[C@H](C)[C@@H](O)[C@]1(C)O`, for which the result was inactive.

Turning to `CC(C)=CCCC(C)CCO` (stereo not given), the compound was classed as inactive.

Turning to `COc1ccc(-n2nc(C(F)F)cc2-c2ccc(S(C)=O)cc2)cc1` (stereo not given), the compound was called inactive.

Take `Cc1[nH]cnc1C[C@H]1CCc2c(C)c3ccccc3n2C1=O`: the AC50 was 23.8 µM (active).

On to `CCOC(=O)COc1ccc2c(c1)CC(NCC(O)c1cccc(Cl)c1)CC2` (stereo not given), for which the result was inactive.

In the case of `CC1=CC(=O)CC(C)(C)C1`, the compound was called inactive.

Consider `Cc1c(-c2cccnc2)c2ccccc2n1CCCCC(=O)O`, for which the compound was classed as inactive.

`O=P(OC(CCl)CCl)(OC(CCl)CCl)OC(CCl)CCl`: the AC50 was 72.8 µM (active).

Take `CCCCCCCCCCCCCCCO`: the compound was called inactive.

Consider `CCCCC(CC)COC(=O)c1ccc(C(=O)OCC(CC)CCCC)cc1` (stereo not given), for which the compound was called inactive.

Regarding `O=c1[nH]c2ccc(S(=O)CCN3CCC(Cc4ccc(F)cc4)CC3)cc2o1` (stereo not given), the AC50 is 74.7 µM (active).

On to `CC(C)(O)c1coc(S(=O)(=O)NC(=O)Nc2c3c(cc4c2CCC4)CCC3)c1`, for which the outcome was inactive.

With `CC(C)CCO`, the call was inactive.

As to `CCOC(=O)c1ccc(C2CCC(NC[C@H](O)COc3ccc(O)c(NS(C)(=O)=O)c3)CC2)cc1` (stereo not given in full), the outcome was inactive.

As to `CC1(C)C(=O)N(Br)C(=O)N1Br`, the compound was classed as inactive.

Turning to `O=c1n(CC2CO2)c(=O)n(CC2CO2)c(=O)n1CC1CO1` (stereo not given), the call was inactive.

As to `CC[C@H](C)C(=O)O[C@H]1C[C@@H](C)C=C2C=C[C@H](C)[C@H](CC[C@@H]3C[C@@H](O)CC(=O)O3)[C@H]21`, the compound was called inactive.

Turning to `COc1ccc(/C=C/S(=O)(=O)NC(=O)c2ccc(C)cc2Cl)cc1`, the call was inactive.

For `Cn1c(=O)cc(Oc2ccc(F)cc2F)c2cnc(NCC(C)(C)O)nc21`, the compound was called inactive.

With `CCOCCOCCOCCO`, the outcome was inactive.

For the compound `COc1cccc(-c2ccc(/C=C\CN3CCCCCC3)cc2Cl)c1`, the AC50 was 83.9 µM (active).

`CCCCCCc1ccc(O)cc1O`: the compound was classed as inactive.

Consider `COc1ccc2sc(C(=O)Nc3nnn[nH]3)c(OC(C)C)c2c1`, for which the concentration at half-maximal activity (AC50) is 86.5 µM (active).

Regarding `CCN(C(=O)c1cc(C)cc(OC[C@H](C)Nc2ccncc2)c1)C(C)C`, the AC50 is 33.8 µM (active).

For the compound `CC(C)CCCCCCCOC(=O)CCCCC(=O)OCCCCCCCC(C)C`, the call was inactive.

Turning to `O=C(O)CCN(C1(C(=O)NO)CCCC1)S(=O)(=O)c1ccc(Oc2ccc(F)cc2)cc1`, the result was inactive.

For the compound `Clc1nc(Cl)c(Cl)c(Cl)c1Cl`, the outcome was inactive.

(Values after PubChem BioAssay (EPA / NIEHS).)
